Shown are actives, neighbours in structure and some others; about 3.2% of the full set was active somewhere.
GSIS activator – GLuc luminescence reporter in INS-1E cells, primary screen for activators of glucose-dependent secretion of insulin. hit rate 0.61% among 370,000. activation, % at 16.6 µM. INS-1E GLuc reporter insulin secretion, 2-3 h. AID 743287;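 active = lowest replicate activation of at least 40%, so every replicate reaches that level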
ERAP1 inh – ERAP1 (human) enzyme inhibition; inhibition, % at 10.7 µM; Q9NZ08; hit rate 0.15% among 340,000; AID 652197; recombinant ERAP1, Leu-AMC fluorescence, 60 min;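 active = mean replicate inhibition of at least 30%, or all replicates individually reaching that 30% level; inactive = mean below 30% and not every replicate reaching it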
Ecoli rRNA inh – selective bacterial rRNA inhibition in E. coli; E. coli WT GFP vs humanized-ribosome RFP mutants, fluorescence, 24 h; active compounds read low; DMSO median 0, no signal -100; GFP signal change (wild-type ribosome), % (no concentration beside the values); hit rate 1.6% among 350,000; AID 720706;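 active = significant combined selectivity score with lowered wild-type GFP, culture density cut under 30%, mutant RFP and density less affected; inactive = any of these conditions unmet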
DENV2 CPE rescue – DENV2-induced cell death inhibition; DENV2-infected cells, cytopathic effect rescue, plate reader; CPE inhibition, % at 9.99 µM; hit rate 1.7% among 350,000; in the data active = CPE inhibition above about 20%, passing the limit was not always enough; inconclusive = no clear call, values can overlap the other calls; tested in BHK-21 cells
PGC1a acetyl inh – PGC1a acetylation modulation, inhibitor mode. U2OS PGC1a acetylation, AlphaScreen anti-acetyl-lysine; with virally co-expressed GCN5 acetyltransferase. inhibition, % at 15.6 µM. hit rate 0.17% among 350,000;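 active = every replicate shows inhibition of at least 40%; inconclusive = mean inhibition at least 40% but some replicate below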
CaV13 ICDI inh – Disruptors of the CACNA1D IQ motif to Ca2+-dependent inactivation inhibitor domain association, primary screening, Förster resonance energy transfer in intact living …; HEK cells, CFP/YFP FRET ICDI-IQ, plate reader, 10 min; percent FRET-ratio fall versus neutral wells; inhibition, % at 12.3 µM; hit rate 0.098% among 340,000; AID 743397;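 active = mean replicate inhibition of at least 30% and at least 1% of replicates passing that level; inconclusive = only one of the two criteria is met; inactive = neither criterion is met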
A number is an active result; – = inactive; ? = inconclusive; · = no result shown; + = active, no number.

SMILES	GSIS activator	ERAP1 inh	Ecoli rRNA inh	DENV2 CPE rescue	PGC1a acetyl inh	CaV13 ICDI inh
O=C1C(=O)N(c2ccccc2)C(c2ccccc2[N+](=O)[O-])/C1=C(\O)c1ccccc1 (stereo not given)	·	–	·	–	·	–
CCc1cc(/C(Cc2ccccn2)=N\O)c(O)cc1O	–	–	-32.7	–	–	–
CCCC#Cc1ccc([C@@H]2[C@H]3CN(C(=O)Nc4ccc(F)cc4)CC(=O)N3[C@H]2CO)cc1	–	–	–	41.6	–	·
COc1ccc2c3c([nH]c2c1)[C@@H](CO)N(C(=O)Nc1ccc(F)cc1)CC31CCN(S(=O)(=O)c2ccccc2)CC1	–	·	–	71	–	·
O=C(C[C@@H]1C=C[C@H](NC(=O)Nc2ccc(C(F)(F)F)cc2)[C@H](CO)O1)NCc1cc(F)cc(F)c1	–	–	–	–	·	·
CN(C)C(=O)[C@]1(Cc2ccccc2N=[N+]=[N-])N=C(c2ccc(OCCCO)cc2)O[C@@H]1c1ccccc1	·	–	·	–	–	·
N#Cc1cnn(-c2cc(Cl)ccc2Cl)c1N	·	–	·	?	–	–
CCC(=O)N1CCCCN2[C@H](CO)[C@@H](c3ccc(-c4ccc(F)cc4)cc3)[C@H]2C1	–	–	–	31	–	·
CC1(c2nnc(-c3ccccc3)o2)CC(c2c(Cl)cccc2Cl)=NO1 (stereo not given)	–	–	-29	–	–	–
COc1ccc(C(=O)/C=C/C(=O)N(Cc2ccc(F)cc2)C(C(=O)NC2CCCCC2)c2ccncc2)c(O)c1 (stereo not given)	·	·	·	·	–	·
Cc1ccc(/C=C/C(=O)c2ccc(O)cc2)cc1	–	–	-27	·	–	–
CCN(C[C@H]1N[C@@](CC)(C(=O)OC)[C@H]2C(=O)N(C)C(=O)[C@@H]12)S(=O)(=O)c1ccc(OC)cc1	52.1	–	–	25.9	–	–
Cc1ccccc1CN(C)C[C@H]1OCc2cnnn2CCCC(=O)N([C@@H](C)CO)C[C@H]1C	–	–	–	–	–	·
CNC(=O)C[C@H]1CC[C@@H]2[C@H](COC[C@@H](O)CN2C(=O)Nc2ccc3c(c2)OCO3)O1	–	–	–	102	–	·
COc1ccc2c3c(n(C)c2c1)[C@H](CO)N(Cc1ccccc1)CC31CN(C(=O)Nc2cccc(F)c2)C1	–	–	–	–	·	·
CN(C)C(=O)c1cccc(-c2ccccc2[C@@H]2[C@H](C#N)N(C(=O)C3CCCCC3)[C@H]2CO)c1	–	–	–	73.1	–	·
O=C(NCc1nnc(SCc2ccccc2)n1-c1ccccc1)C12CC3CC(CC(C3)C1)C2	–	–	-30.6	–	·	–
COc1ccc(-c2ccc3c(c2)S(=O)(=O)c2cccc(C(=O)NCCOc4ccccc4Cl)c2C3=O)cc1OC	–	–	–	21.9	–	–
CC(C)C[C@H]1CN([C@@H](Cc2ccc(O)cc2)CN2CCC[C@H]2CN2C(=O)C(=O)NC[C@@H]2Cc2ccc(O)cc2)C(=O)C(=O)N1CCc1ccccc1	44	–	-28	–	·	–
CO[C@H]1CN(C)C(=O)c2ccc(NC(C)=O)cc2OC[C@H](C)N(CCC(F)(F)F)C[C@@H]1C	–	–	–	–	–	·
O=C(Nc1ccc(F)cc1)c1cccnc1Oc1ccccc1	89	–	–	–	–	–
CO[C@@H]1CN(C)C(=O)c2ccc(NC(=O)c3cccc(F)c3)cc2OC[C@H](C)N(C)C[C@H]1C	–	–	–	37.0	–	·
Cc1noc(C)c1NC(=O)Nc1cccc2c1O[C@@H](CN(C)S(=O)(=O)c1ccccc1)[C@@H](C)CN([C@@H](C)CO)C2=O	–	·	–	·	–	·
CC(=O)Oc1c(Sc2ccccc2[N+](=O)[O-])c(C)nn1C(C)(C)C	–	–	–	–	–	–
CCOc1ccc(NC(=S)NNC(=S)Nc2cccc(C(F)(F)F)c2)cc1	–	–	-28.4	–	·	–
SMILES	GSIS activator	ERAP1 inh	Ecoli rRNA inh	DENV2 CPE rescue	PGC1a acetyl inh	CaV13 ICDI inh
Cc1cccc(-c2ccc([C@H]3[C@H]4CN(C(=O)c5ccncc5)CCCCN4[C@H]3CO)cc2)c1	–	–	–	22	–	·
CCc1ccc(NC2=CC(=O)C(=O)c3ccccc32)cc1	–	–	-24	–	·	–
O=C(O)CCSc1nc2ccccc2n1-c1ccccc1	–	–	-24	–	·	–
N#CC1=C(Nc2ccccc2Cl)SC(c2ccccc2O)NC1=O (stereo not given)	–	–	-27.1	–	·	–
COc1ccc2c3c([nH]c2c1)[C@@H](CO)N(C(=O)c1ccccn1)CC31CN(C(=O)C2CCCCC2)C1	–	·	–	·	·	·
Oc1ccccc1C1SC(c2ccccc2O)SC(c2ccccc2O)S1 (stereo not given)	153	–	–	–	–	–
Oc1cccc(NC(=S)Nc2ccc(SC(F)F)cc2)c1	·	–	–	?	·	–
Cc1ccc(S(=O)(=O)N(C)C[C@H]2OCCCC[C@H](C)Oc3ccc(NS(=O)(=O)c4cn(C)cn4)cc3C(=O)N([C@@H](C)CO)C[C@@H]2C)cc1	–	–	–	–	–	·
OC(c1cc(-c2ccc(C(F)(F)F)cc2)nc(C(F)(F)F)c1)C1CCCCN1 (stereo not given)	–	–	–	–	–	–
COc1ccc(S(=O)(=O)Nc2ccc3c(c2)C(=O)N([C@@H](C)CO)C[C@@H](C)[C@H](CN(C)S(=O)(=O)c2ccc(OC)cc2)O3)cc1	–	–	–	?	–	·
O=C(NC(=S)N1CCCCC1)c1cccs1	–	·	·	·	·	–
NS(=O)(=O)c1ccc(NC(=O)Nc2ccc(Cl)cc2)cc1	–	–	-26	–	·	–
CCOC(=O)C(Cc1ccc(O)c([N+](=O)[O-])c1)N1C(=O)c2ccccc2C1=O (stereo not given)	·	–	-25	–	·	–
CC(C)[C@H](CO)N(Cc1cccc(F)c1)c1nc(Nc2cccc(Cl)c2)c2ncn(C(C)C)c2n1	·	–	–	–	·	–
COc1cccc(/C=N/NC(=O)C(C)n2nc(C)c([N+](=O)[O-])c2C)c1O (stereo not given)	–	–	-22	–	·	–
CC(C)(C)c1ccc(NC(=S)NCCc2ccccn2)cc1	–	–	-41	–	–	–
O=C(NCC1CCCCC1)[C@H]1[C@H](CO)[C@H]2Cn3c(ccc(-c4ccccc4)c3=O)[C@@H]1N2	–	–	–	–	–	·
Cc1ccc(-c2cc3onc(-c4ccccc4)c3c(=O)n2C)cc1	–	–	–	–	·	–
Cc1nn(-c2ccccc2)c(N2CCCC2)c1/C=N/O	91.2	–	–	–	–	–
Cc1ccc(S(=O)(=O)N2CCN(C(=O)C(O)c3ccccc3)CC2)cc1 (stereo not given)	·	–	·	37	·	–
CCCN1C[C@H](C)[C@H](OC)CN(C)C(=O)c2cc(NC(=O)Nc3ccccc3F)ccc2OC[C@@H]1C	–	·	–	–	–	·
CCOC(=O)c1ccc(S(=O)(=O)N2CCN(C(=O)c3cc4ccccc4o3)CC2)cc1	–	–	–	?	–	·
CC(C)C(=O)Nc1ccc2c(c1)C(=O)N(C)[C@@H]1CC[C@H](CC(=O)NCc3cccc(F)c3)O[C@H]1CO2	–	·	–	–	–	·
COc1ccc(/C=N/N(C(C)=O)c2nc(-c3ccc(C)cc3)cs2)cc1	146	·	·	·	–	–
C[C@@H]1CCCCO[C@H](CN(C)S(=O)(=O)c2cccs2)[C@@H](C)CN([C@H](C)CO)C(=O)c2cc(NC(=O)c3ccccc3)ccc2O1	–	·	–	–	–	·
CN(C)C(=O)c1ccc(-c2ccc(C3[C@H]4CNC[C@@H]3N4C(=O)NC3CCCC3)cc2)cc1 (stereo not given in full)	–	–	–	72	·	·

Assay outcomes: PubChem, Broad Institute
